The results in this text go back to PubChem BioAssay AID584 (National Center for Advancing Translational Sciences (NCATS), 2007).

The whole screen tested about 71,000 compounds, of which about 65 (0.09%) were called active. Shown is part of a subset that was picked to be rich in actives. Unmarked numbers belong to inactive results. Calls come from the whole dose curve; as a rule, active = well fitted curve in the direction sought with a large enough effect; inconclusive = small, poorly fitted or top-dose-only effect; inactive = flat fitted curve, though single readings scatter.
% is set by controls: 0 for no effect and ±100 for the full control effect.

Sequence of Beta-lactamase (Escherichia coli (strain K12)) (P00811 whole entry, looked up): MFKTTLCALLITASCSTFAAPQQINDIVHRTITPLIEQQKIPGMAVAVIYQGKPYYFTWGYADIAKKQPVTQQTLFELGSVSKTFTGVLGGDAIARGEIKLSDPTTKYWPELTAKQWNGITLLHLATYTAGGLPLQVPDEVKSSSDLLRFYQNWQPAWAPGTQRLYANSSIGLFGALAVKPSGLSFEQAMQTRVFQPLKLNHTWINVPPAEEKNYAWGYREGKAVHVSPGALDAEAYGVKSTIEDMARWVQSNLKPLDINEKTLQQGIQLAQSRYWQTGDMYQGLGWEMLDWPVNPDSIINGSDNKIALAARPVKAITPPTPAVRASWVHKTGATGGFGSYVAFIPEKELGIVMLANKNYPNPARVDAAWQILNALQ

For the experiment, the target named is Beta-lactamase (Escherichia coli (strain K12)) (UniProt P00811). Put plainly: Promiscuous and Specific Inhibitors of AmpC Beta-Lactamase (assay with detergent). The conditions noted are these: purified AmpC, nitrocefin hydrolysis with detergent; series mostly up to 28.7 µM. The protocol:
NIH Molecular Libraries Screening Centers Network [MLSCN]
NIH Chemical Genomics Center [NCGC]
PI Name: Shoichet, Brian K.
This aggregation profiling approach exploits the sensitivity of aggregate formation to detergent. Inhibition of b-lactamase is measured in the presence and absence of 0.01% Triton X-100. This particular assay had the prescence of 0.01% Triton X-100. See Pubchem assay "Promiscuous and Specific Inhibitors of AmpC Beta-Lactamase (assay without detergent)" for related screen. Compounds that inhibit only in the absence of detergent are considered likely promiscuous aggregators.
A screen of 1,030 compounds was performed in Brian Shoichet's lab in 96-well format. AmpC activity was measured by following the absorbance at 480 nm. Nitrocefin is a chromogenic substrate: while nitrocefin is yellow (lmax 390 nm), the product of its hydrolysis is red (lmax 486 nm, 17,000 M-1). AmpC beta lactamase was provided by Brian Shoichet and Brian Feng, UCSF.
NCGC Assay Protocol Summary:
20 mM phosphate buffer, pH 7.0
Triton X-100: No Detergent screen: 0.0001%, Detergent screen: 0.01%.
Buffer in columns 3 and 4 as negative control (no enzyme).
5.3 nM AmpC in columns 1, 2, 5-48. Titration of UCSF compound 9 control (from 10 mM, then 1:2) pin-transferred to column 2. Column 1 is neutral (100% activity).
Six uL of reagents were dispensed to 1536-well Greiner black clear bottom plates. Compounds and controls (23 nL) were transferred via Kalypsys PinTool. The plates were incubated for 15 min at room temperature, and then 2 uL of 800 uM solution of nitrocefin was added to start the reaction. The plates were immediately transferred to and read every 20 seconds for 4 min on ViewLux (Perkin-Elmer) High-throughput CCD imager using 480 nm absorbance protocol. During dispense, reagent bottles were kept submerged into 4 deg C water bath.
Keywords: NIH Roadmap, MLSCN, MLI, MLSMR, qHTS, NCGC, AmpC Beta-Lactamase, Aggregation
Take `Fc1ccccc1CCNc1nnnn1-c1ccccc1`: the activity change, negative = inhibition entry is “inactive”. On to `CCOC(=O)c1sc(=S)n2c1[nH]c(=O)c1ccc(C(=O)OC)cc12`, for which the activity change, negative = inhibition result is “inactive”. Take `CCCCn1nnnc1NCc1cc(OC)c(OC)c(OC)c1`: the activity change, negative = inhibition entry is “inactive”.

Regarding `Cc1ccsc1-c1nc(CSCC(=O)NCCN2CCCC2)c(C)o1`, the activity change, negative = inhibition entry was “inactive”.

As for `Cc1cn(C2C=CC(CO)O2)c(=O)[nH]c1=O` (stereo not drawn), the activity change, negative = inhibition result was “inactive”.

Take `O=C(NCc1ccco1)c1ccc(CS(=O)(=O)Cc2ccc(F)cc2)o1`: the activity change, negative = inhibition entry was “inactive”. Turning to `O=C(Nc1ccc(NC(=O)c2cccs2)cn1)c1ccco1`, the activity change, negative = inhibition result is “inactive”. On to `CCOC(=O)c1ccc(N2C(=O)CC(N3CCC(C(=O)OCC)CC3)C2=O)cc1` (stereo not drawn), for which the activity change, negative = inhibition result was “inactive”. Take `O=C(C1CCC(C(=O)N2CCCC2)CC1)N1CCCC1` (stereo not drawn): the activity change, negative = inhibition entry was “inactive”.

With `COc1ccc(C)c(Cn2c(-c3nonc3N)nc3ccccc32)c1`, the activity change, negative = inhibition entry is “inactive”. For the molecule `Cc1cc(N2C(=O)c3ccc(C(=O)NCc4ccccc4)cc3C2=O)no1`, the activity change, negative = inhibition result is “inactive”. On to `COc1cc(C2C(C(=O)Nc3ccc(F)cc3)=C(C)Nc3nc(CCCO)nn32)cc(OC)c1OC` (stereo not drawn), for which the activity change, negative = inhibition entry was “inactive”. `O=C(CSc1nc2ccccc2o1)N1CCN(c2ccc(Cl)cc2)CC1`: the activity change, negative = inhibition result is “inactive”. In the case of `C=CCNC(=O)c1ccc(C)c(Br)c1`, the activity change, negative = inhibition result was “inactive”. For the molecule `C#CCN1C(=O)C(O)(CC(=O)c2cc(OC)ccc2OC)c2ccccc21` (stereo not drawn), the activity change, negative = inhibition entry is “inactive”.

For the molecule `CCCCCCn1c(CN2CCCC(C)C2)nc2c1c(=O)n(C)c(=O)n2C` (stereo not drawn), the activity change, negative = inhibition result is “inactive”. In the case of `COc1ccc(C)cc1NC(=O)CSc1nc(SC)ns1` it was “inactive”; in that of `O=c1[nH]c(=O)n([C@H]2C[C@H](O)[C@H](CO)O2)cc1Br`, “inactive”. For the molecule `Cc1ccccc1C(=O)NCCN=C1NS(=O)(=O)c2ccccc21`, the activity change, negative = inhibition entry is “inactive”. Regarding `CCOC(=O)c1nnn(-c2nc(OC)nc(N(C)C)n2)c1-c1ccccc1`, the activity change, negative = inhibition entry is “inactive”. As to `CC(=O)N1CCc2cc(S(=O)(=O)Nc3ccccc3N3CCN(C)CC3)ccc21`, the activity change, negative = inhibition entry was “inactive”. Turning to `c1ccc2nc(C3=NCCN3)cnc2c1`, the activity change, negative = inhibition result is “inactive”.

For the molecule `COCCCNC(=O)c1ccc(CNS(=O)(=O)c2ccc(NC(C)=O)cc2)cc1`, the activity change, negative = inhibition entry was “inactive”. For `COc1ccc(OCC(=O)N2CCN(C(=O)c3cccs3)CC2)cc1`, the activity change, negative = inhibition result was “inactive”. In the case of `COc1cccc(-n2c(Cc3cc(=O)[nH]c(=O)[nH]3)nnc2SCC(=O)Nc2ccccc2)c1` it was “inactive”; in that of `NCC[Se][Se]CCN`, -3% [at 5.75 µM]. Next, `COc1ccc(CCNc2ncnc3nc[nH]c23)cc1OC`: “inactive”; `O=C(c1ccccc1-c1ccccc1)N1CCOCC1`: “inactive”. Next, `COc1ccc(S(=O)(=O)N2CCCC(C(=O)N3CCN(C)CC3)C2)cc1C` (stereo not drawn): “inactive”; `Cc1ccc(CNC(=O)CN2CCN(Cc3ccc(Cl)cc3)C2=O)cc1`: “inactive”. `COc1cc(Br)cc(/C=N/c2ncn[nH]2)c1O`: the activity change, negative = inhibition result was “inactive”. As to `COC(=O)c1ccc(NC(=O)CSc2nnc(-c3ccncc3)n2C)cc1`, the activity change, negative = inhibition result was “inactive”. As for `NC(=NC(=O)c1ccccc1)C1=C(O)CCC1=O`, the activity change, negative = inhibition entry was “inactive”. On to `CCOC(=O)c1cccc(NC(=O)CN(c2ccc(C)cc2)S(=O)(=O)c2c(C)noc2C)c1`, for which the activity change, negative = inhibition entry is “inactive”.

For `O=C(Nc1ccccc1F)c1cc(S(=O)(=O)N2CCCCC2)cs1`, the activity change, negative = inhibition result is “inactive”. Regarding `Cc1noc(C)c1-c1nccc(N2CCOCC2)n1`, the activity change, negative = inhibition entry is “inactive”. For the molecule `CC(C)c1ccc(NS(=O)(=O)c2cn(C)c(=O)n(C)c2=O)cc1`, the activity change, negative = inhibition result is “inactive”.

As to `O=C1c2oc3ccc(Br)cc3c(=O)c2C(c2cccc(F)c2)N1CCO` (stereo not drawn), the activity change, negative = inhibition result was “inactive”. Consider `O=C1CCc2cc(S(=O)(=O)N3CCC(C(=O)NCc4ccccc4Cl)CC3)ccc2N1`, for which the activity change, negative = inhibition entry was “inactive”. As to `CCCN(CCC)CCNC(=O)c1cc2c(C)nc3ccccc3c2o1`, the activity change, negative = inhibition result was “inactive”. Take `O=C(CS(=O)(=O)c1cn(Cc2cccc(F)c2)c2ccccc12)N1CCCCC1`: the activity change, negative = inhibition result is “inactive”.

Consider `CCNC(=O)N1CCNC(=O)C1CC(=O)Nc1ccc(C(=O)OCC)cc1` (stereo not drawn), for which the activity change, negative = inhibition entry is “inactive”. Turning to `CCCCOc1ccc(Cl)cc1CSc1nncn1N`, the activity change, negative = inhibition entry is “inactive”.

In the case of `CC(=O)Oc1cccc(N2C(=O)CC(Nc3ccc(N4CCOCC4)cc3)C2=O)c1` (stereo not drawn), the activity change, negative = inhibition result was “inactive”. In the case of `O=c1c(-c2ccc(F)cc2)nc2cnc(N3CCOCC3)nc2n1-c1ccccc1` it was “inactive”. `Cc1ccc2cc3cc(C(=O)N4CCCCCC4)oc3nc2c1`: the activity change, negative = inhibition entry was “inactive”. For the molecule `CC(C)Cc1ccc(S(=O)(=O)N2CCN(C(=O)c3ccco3)CC2)cc1`, the activity change, negative = inhibition entry is “inactive”. In the case of `CCC(C)(C)n1nnnc1C(c1cccs1)N1CCN(c2nc3ccccc3s2)CC1` (stereo not drawn) it was “inactive”; in that of `Cc1cccc(C)c1NC(=O)N1CC=C(n2c(=O)[nH]c3ccccc32)CC1`, “inactive”. As to `O=C(Cn1ccc(=O)[nH]c1=O)Nc1ccc(C(=O)O)c(O)c1`, the activity change, negative = inhibition was -5.4% [at 5.75 µM]. In the case of `COc1cc(C2C(C#N)=C(C)NC3=C2C(=O)CC(C)(C)C3)ccc1O` (stereo not drawn) it was “inactive”; in that of `O=C(CCCCn1c(=O)[nH]c2ccccc2c1=O)NCc1ccc2c(c1)OCO2`, “inactive”. On to `O=C(c1cccc(S(=O)(=O)N2CCOCC2)c1)N1CCOCC1`, for which the activity change, negative = inhibition result is “inactive”.
